Screening results from PubChem BioAssay.
CtBP-E1A blk: CtBP/E1A binding inhibition; AlphaScreen GST-E1A/His-CtBP binding, 1536-well; stronger effect = lower value; activity change, % (no concentration beside the values); actives 0.49% (n = 340,000); AID 651724; in the data active = activity change below about -65%; inconclusive = mostly about -30% to -63%
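Steps: dispense buffer (Tris pH 8.0, NaCl 300 mM, TCEP 1 mM, BSA, Tween 20); add 5X protein mix (GST-E1A, His-CtBP, 125 nM each); pin 23 nL compound; 2 h at 37 °C, dark; add 5X beads (50 ug/mL); 1 h; read.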
TDP1 block: TDP1 (human) enzyme inhibition; Q9NUW8; recombinant TDP1, AlphaScreen DNA substrate cleavage; Potency, µM (top dose mostly 130 µM), actives largely listed as inhibitors; actives 0.28% (n = 350,000); AID 485290; also: nearly all actives have a fitted effect of over 40% in size
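Steps: enzyme plus compound, 15 min RT; add biotin/phosphotyrosine-FITC oligonucleotide (15 nM final), react 5 min; add donor/acceptor beads (10 ug/ml final), 10 min; read AlphaScreen. Tdp1 at 1 nM final.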
JMJD2A Tudor: inhibitors of human JMJD2A Tudor domain; O75164; AlphaScreen JMJD2A-Tudor / H3K4me3 peptide binding; Potency, µM (highest dose often 114 µM), hits mostly inhibitors; actives 4.4% (n = 390,000); AID 504339; also: nearly all actives have a fitted effect of over 50% in size
Target sequence (O75164 whole entry, looked up, the tested form may be a part): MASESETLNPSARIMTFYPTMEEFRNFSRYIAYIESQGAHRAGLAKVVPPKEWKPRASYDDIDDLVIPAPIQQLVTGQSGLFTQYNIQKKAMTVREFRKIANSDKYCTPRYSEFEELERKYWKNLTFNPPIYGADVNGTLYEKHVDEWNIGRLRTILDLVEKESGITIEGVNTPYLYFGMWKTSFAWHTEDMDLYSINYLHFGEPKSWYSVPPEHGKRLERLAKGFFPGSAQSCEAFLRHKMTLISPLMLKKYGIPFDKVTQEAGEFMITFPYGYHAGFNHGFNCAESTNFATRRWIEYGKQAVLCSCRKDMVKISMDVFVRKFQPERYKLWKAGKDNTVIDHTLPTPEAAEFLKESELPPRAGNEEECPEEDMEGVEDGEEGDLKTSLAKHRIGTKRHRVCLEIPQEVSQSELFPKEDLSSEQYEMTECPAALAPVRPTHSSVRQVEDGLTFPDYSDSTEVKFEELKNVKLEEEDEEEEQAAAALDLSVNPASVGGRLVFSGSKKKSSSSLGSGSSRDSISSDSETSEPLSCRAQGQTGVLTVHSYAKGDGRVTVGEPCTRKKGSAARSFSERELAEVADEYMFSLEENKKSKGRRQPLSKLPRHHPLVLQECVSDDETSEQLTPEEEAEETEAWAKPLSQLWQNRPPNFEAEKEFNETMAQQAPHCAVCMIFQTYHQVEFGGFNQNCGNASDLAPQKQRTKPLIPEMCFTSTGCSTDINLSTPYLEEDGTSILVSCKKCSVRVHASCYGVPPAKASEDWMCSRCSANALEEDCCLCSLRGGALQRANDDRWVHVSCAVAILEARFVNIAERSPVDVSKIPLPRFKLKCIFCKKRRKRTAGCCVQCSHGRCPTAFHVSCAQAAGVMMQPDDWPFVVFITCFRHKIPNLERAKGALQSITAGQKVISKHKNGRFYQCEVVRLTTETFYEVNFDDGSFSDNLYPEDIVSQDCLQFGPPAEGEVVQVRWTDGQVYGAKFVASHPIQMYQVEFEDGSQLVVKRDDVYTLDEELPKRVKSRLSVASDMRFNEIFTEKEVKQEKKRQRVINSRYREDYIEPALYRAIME
HP1b chromo inh: blocks HP1-beta chromodomain binding to methylated histone tails; Potency, µM (series often up to 114 µM), actives largely listed as inhibitors; actives 0.56% (n = 390,000); AlphaScreen HP1-beta / biotin-H3K9me3 peptide binding; also: nearly all actives have a fitted effect of over 70% in size
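AlphaScreen: HP1-beta (50 nM) preformed 30 min with biotin-H3(1-18)K9me3 peptide (50 nM) in PBS pH 7.4, 0.01% Tween-20. Compound added for 30 min at RT, then streptavidin donor/nickel chelate acceptor beads (10 ug/mL) for 30 min.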
Six1-Eya2 blk: Six1/Eya2 interaction inhibition. AlphaScreen GST-Six1/His-Eya2 binding, biochemical; stronger effect = lower value. activity change, % (test concentration not listed). actives 0.56% (n = 360,000). AID 651725; in the data active = activity change below about -65%; inconclusive = mostly about -30% to -63%
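AlphaScreen with GST-Six1 and His-Eya2 (5X mix: 250 nM and 500 nM), glutathione donor and nickel acceptor beads; buffer 50 mM Tris pH 8.0, 300 mM NaCl, 1 mM TCEP; 1 h at 37 C in the dark.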
BAZ2B block: BAZ2B (human) inhibition. Q9UIF8. AlphaScreen BAZ2B-H3K14Ac peptide displacement. Potency, µM (titrated, usually from 114 µM), actives largely listed as inhibitors. actives 4.4% (n = 360,000). AID 504333; also: nearly all actives have a fitted effect of over 60% in size
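In this displacement format the biotinylated H3(5-23) peptide acetylated at Lys14 serves as ligand at 50 nM, with BAZ2B at 50 nM in PBS pH 7.4 containing 0.01% Tween-20. Donor and acceptor beads are 10 ug/mL final.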
Numbers stand for hits; i = inactive; ? = inconclusive; nt = no result given; [ ] = remark or other dose. Rows were chosen to be rich in hits. Some 5.3% of all compounds tested hit in one or more screens of this group. Unless noted, calls follow the shape of the dose curve; as a rule, active = well fitted inhibition curve with a large enough effect; inconclusive = small, poorly fitted or top-dose-only effect; inactive = no such curve, though single readings can be large or run the other way.

SMILES	CtBP-E1A blk	TDP1 block	JMJD2A Tudor	HP1b chromo inh	Six1-Eya2 blk	BAZ2B block
CN(C(=O)c1cc2c(s1)-c1ccc(Cl)cc1SC2)c1cccc(C(F)(F)F)c1	nt	i	i	i	nt	i
CC[n+]1ccc2cc(OC)c(OC)cc2c1Cc1ccc(OC)c(OC)c1	i	i	25µM	40µM	i	79µM
COc1ccc(-[n+]2c(C)cc(/C=C3\Sc4ccccc4N3C)cc2C)cc1	i	i	i	i	i	i
COc1cc(C(CCN2CCCCC2)c2c(OC)cc(OC)c3c2OC(=O)CC3c2ccc(N(C)C)cc2)cc(OC)c1OC (stereo unspecified)	nt	i	40µM	?	nt	nt
Cc1ccc(-n2nc(C)c(C(=O)NCCCN3CCN(c4ccc(F)cc4)CC3)c2-n2cccc2)cc1	nt	i	44.7µM	i	nt	39.8µM
O=C(COc1ccc(Cl)cc1)NCc1nnc(SCC(=O)Nc2ccc3c(c2)OCCO3)o1	i	i	79.4µM	?	i	i
Cc1ccc(Cn2cc(S(=O)(=O)c3cccc(C)c3)c(=O)c3cc(F)c(N4CCOCC4)cc32)cc1	nt	i	i	i	nt	i
Cc1cc([N+](=O)[O-])cnc1Sc1nccn1C	nt	i	i	i	i	50µM
CN(Cc1ccccc1)c1nc2c(c(=O)[nH]c(=O)n2C)n1Cc1ccccc1	i	i	i	i	i	i
CC(C)NCc1cccc([N+](=O)[O-])c1	i	i	20µM	?	i	56.2µM
CN(Cc1c(O)ccc2c1oc(=O)c1ccccc12)C1CCCCC1	i	nt	4µM	?	i	5.6µM
Cc1ccc(-n2nc(C)c3c(C(=O)NCCc4ccc(S(N)(=O)=O)cc4)cc(C)nc32)cc1	nt	i	i	i	nt	i
CC1/C(=N/O)CC(c2ccco2)NC1c1ccco1 (stereo unspecified)	i	i	i	i	i	i
CCOC(=O)C1CCN(CC(=O)Nc2cc(S(=O)(=O)N3CCCCC3)ccc2Cl)CC1	i	i	i	i	i	i
COc1cc(/C=C2\C(=O)ON=C2c2ccccc2)cc(Br)c1O	i	nt	25µM	28µM	i	40µM
COc1cccc(-n2c(=O)c3sccc3n(Cc3cc(=O)n4cc(Cl)ccc4n3)c2=O)c1	nt	i	i	i	nt	i
Cc1cc(Cl)cc(Br)c1OCCNCC(C)O (stereo unspecified)	i	i	i	i	i	i
CCn1c(CSCc2ccc(Cl)cc2)n[nH]c1=S	i	i	56µM	i	i	i
O=C(c1cc(C2CC2)nn1-c1ccccc1)N1CCN(c2ccc(O)cc2)CC1	i	i	32µM	71µM	i	?
O=C(CO)N/N=C/c1ccccc1F	i	i	i	i	i	i
O=C(c1cccc(Cl)c1)n1nc(-c2ccco2)nc1NCc1cccs1	nt	i	i	i	nt	i
COC(=O)c1ccc(C(NC(=O)OCc2ccccc2)/C(F)=C/[C@@H](C)C(=O)N[C@@H](CO)Cc2ccccc2)cc1 (stereo partly specified)	nt	i	nt	nt	nt	nt
Cc1ccc(-c2csc(NC(=O)c3cccc(N4C(=O)CCC4=O)c3)n2)o1	i	i	79µM	i	i	i
Cc1ccc(NC(=O)CSc2nc3ccccc3c(=O)n2Cc2cccs2)cc1	i	i	i	i	i	i
NC(=O)NC(=O)CC1S/C(=N/N=C2/NC(=O)CS2)NC1=O (stereo unspecified)	?	i	28µM	i	-78	20µM
SMILES	CtBP-E1A blk	TDP1 block	JMJD2A Tudor	HP1b chromo inh	Six1-Eya2 blk	BAZ2B block
CCCC(C)Sc1nc2c([nH]1)c(=S)n(C)c(=O)n2C (stereo unspecified)	i	nt	i	i	i	nt
COC(=O)Nc1ccc(S(=O)(=O)N(C)C)cc1	i	i	i	i	i	i
Clc1ccc2c(N3CCOCC3)ccnc2c1	i	nt	i	i	i	i
Cc1nc2ccc(NC(=O)c3cc(Cl)ccn3)cc2s1	i	i	i	i	i	79.4µM
CCn1c(CNC(=O)c2cccs2)n[nH]c1=S	i	i	8.9µM	?	i	i
Cc1nc2ncccn2c1-c1csc(Nc2ccc(O)cc2)n1	-90.0	i	i	i	-87.2	?
COc1ccc(C(=O)Nc2nc3ccc(OC)cc3s2)cc1	-72	i	i	i	?	i
NC(=O)c1cc[n+](CC2=C(C(=O)[O-])N3C(=O)[C@@H](NC(=O)Cc4cccs4)[C@@H]3SC2)cc1	nt	16µM	nt	nt	nt	nt
CN1CCCCc2c1nc1c(c2N)CCCC1	i	i	1.8µM	?	i	?
Cc1cc(C)c(OCCNCc2ccccc2)c(C)c1	i	nt	1.1µM	i	i	50µM
Cc1ccc(NC(=O)CSc2nc(-c3cccs3)nc3cc(=O)[nH]n23)cc1	nt	i	i	i	nt	79.4µM
COc1ccc(Cl)cc1NC(=O)c1cc2nc(-c3ccc4c(c3)OCO4)cc(C(F)(F)F)n2n1	nt	i	i	i	nt	i
CCOc1ccc(-n2cc(-c3ccc(OC)c(OC)c3)[nH]c2=S)cc1	i	i	11µM	?	i	nt
COC(=O)Oc1nsnc1N1CCOCC1	i	i	89µM	?	i	i
COc1ccc(CNc2ncc(-c3ccc(Cl)cc3)n2C)c(OC)c1OC	i	nt	25.1µM	?	i	?
CC1CCCN(c2ncnc3c2nc2n3CCCCC2)C1 (stereo unspecified)	nt	i	i	i	nt	i
CCCNC(=S)N1CCC(NC(=O)C2CCCCC2)CC1	i	i	22µM	?	i	i
O=c1[nH]c(/C=C/c2cccc3ccccc23)nc2ccccc12	i	i	i	i	i	i
Cc1ccc(N2CC(NC(=O)c3ccc(S(=O)(=O)N4CCOCC4)cc3)CC2=O)cc1C (stereo unspecified)	nt	i	i	i	nt	i
O=C(COc1ccccc1Cl)NC(=S)Nc1ccccc1N1CCCC1	i	i	?	i	?	20µM
C[C@@H]1C[C@H]2[C@@H]3CCC4=CC(=O)C=C[C@]4(C)[C@@]3(F)C(O)C[C@]2(C)[C@@]1(O)C(=O)CO (stereo partly specified)	nt	i	i	i	nt	nt
CC(C)C1Nc2ccc(S(N)(=O)=O)cc2C2C=CCC21 (stereo unspecified)	i	i	?	i	i	?
CN1CCN(C(CNC(=O)c2cccc(F)c2)c2ccc3c(c2)OCO3)CC1 (stereo unspecified)	nt	i	i	i	nt	i
Cn1cc(P(=O)(c2ccccc2)c2ccccc2)c2ccccc21	nt	i	i	nt	nt	nt
O=C(CN1C(=O)C2(SCC(=O)N2c2ccc(F)cc2)c2ccccc21)NCCc1ccccc1 (stereo unspecified)	nt	i	i	i	nt	i
SMILES	CtBP-E1A blk	TDP1 block	JMJD2A Tudor	HP1b chromo inh	Six1-Eya2 blk	BAZ2B block
Cc1nc(Nc2ccc(Cl)cc2)c2nnn(Cc3ccccc3)c2n1	i	i	18µM	i	i	i
O=c1c2ccccc2sn1-c1cc(S(=O)(=O)N2CCOCC2)ccc1N1CCCCC1	nt	i	13µM	?	nt	nt
Fc1ccc(-n2c(-c3ccco3)n[nH]c2=S)cc1	i	nt	6.3µM	i	i	i
O=[N+]([O-])c1ccc(Cl)c(/C=N/N2CCN(C3c4ccccc4-c4ccccc43)CC2)c1	i	i	?	i	i	i
Oc1ccc2ccccc2c1C1Nc2cccc3cccc(c23)N1	i	i	45µM	?	i	40µM
NC(c1csc(Nc2nccc(C(F)(F)F)n2)n1)C1CCCCC1 (stereo unspecified)	i	nt	nt	nt	i	nt
CN(C)c1ccc(N=Nc2ccc3ncccc3c2)cc1	i	nt	3.16µM	?	?	nt
